From PubChem BioAssay
NS1 function inh: influenza NS1 inhibition | hit rate 0.4% among 270,000 | Potency, µM (top dose mostly 46.1 µM) | AID 2326; calls by dose curve; also: actives are rising curves; nearly all actives have a fitted effect of over 50% in size
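A cell-based growth assay was used: compounds that relieve NS1-induced slow growth of budding yeast raise OD600. Assay medium was yeast nitrogen base with ammonium sulphate and -URA supplement, pH 6.0, with 2% galactose.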
Shiga inhibitor: blocks Shiga toxin action in Vero cells | Vero cells, Shiga toxin protein synthesis inhibition reporter | inhibition, % at 38.7 µM | hit rate 9.2% among 290,000 | AID 2315; in the data active = inhibition mostly above about 28%, no sharp cut-off; inactive = mostly below about 43%
AmpC no deterg: blocks E. coli AmpC beta-lactamase in detergent-free assay | Potency, µM (doses to about 57.1 µM), usual class: inhibitors | hit rate 0.52% among 330,000 | AID 485341 | AmpC nitrocefin hydrolysis, absorbance 480 nm, 0.0001% Triton | P00811; also: nearly all actives have a fitted effect of over 20% in size
Target sequence (P00811 whole entry, looked up): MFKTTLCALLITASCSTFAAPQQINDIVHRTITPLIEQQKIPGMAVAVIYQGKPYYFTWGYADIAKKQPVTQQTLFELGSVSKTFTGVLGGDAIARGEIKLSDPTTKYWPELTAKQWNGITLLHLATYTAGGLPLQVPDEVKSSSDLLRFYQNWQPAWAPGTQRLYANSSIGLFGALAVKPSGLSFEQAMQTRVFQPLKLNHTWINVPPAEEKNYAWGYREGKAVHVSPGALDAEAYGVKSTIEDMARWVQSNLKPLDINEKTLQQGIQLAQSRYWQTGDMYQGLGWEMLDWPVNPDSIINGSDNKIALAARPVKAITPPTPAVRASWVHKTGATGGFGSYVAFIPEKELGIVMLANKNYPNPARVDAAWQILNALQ
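20 mM phosphate pH 7.0 + 0.01% (detergent screen) or 0.0001% Triton X-100; 5.3 nM AmpC reagent; cpd preinc 15 min RT; nitrocefin (800 uM stock) to start; A480 q20 s × 4 min; Activity was normalised to no-enzyme and no-compound control wells.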
AmpC detergent: AmpC beta-lactamase inhibition with detergent present; AmpC hydrolysis of nitrocefin, absorbance 480 nm, 0.01% Triton; Potency, µM (highest dose often 114 µM), usual class: inhibitors; hit rate 0.041% among 370,000; also: nearly all actives have a fitted effect of over 25% in size
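20 mM phosphate pH 7.0 + 0.01% (detergent screen) or 0.0001% Triton X-100; 5.3 nM AmpC reagent; cpd preinc 15 min RT; nitrocefin (800 uM stock) to start; A480 q20 s × 4 min; Activity was normalised to no-enzyme and no-compound control wells.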
Cycloheximide cs: affects cycloheximide protein synthesis inhibition readout, counter-screen | AID 2314 | cell reporter, cycloheximide protein synthesis inhibition counterscreen | max response, % | hit rate 12% among 300,000; in the data active = max response mostly above about 13%, no sharp cut-off; inactive = mostly below about 14%; also: read at 38.3 µM for the half of the compounds with a filed dose
Large screens that a line does not name were inactive. The full list was thinned out, with hits kept by preference. Unless noted, calls follow the shape of the dose curve; as a rule, active = well fitted curve in the direction sought with a large enough effect; inconclusive = small, poorly fitted or top-dose-only effect, or another doubt; inactive = no such curve, though single readings can be large; an effect the other way counts as inactive or inconclusive.

COCCn1c(C)cc(O)c(C(c2ccc(Cl)cc2)N2CCN(c3ccccc3)CC2)c1=O (stereo not drawn)	none (no result: NS1 function inh, Shiga inhibitor, AmpC no deterg, Cycloheximide cs)
COCCNC(=O)Nc1ccc2nc(C)sc2c1	none
CCCOC1CCCN(C(=O)CCc2nnc(-c3ccc4c(c3)OCO4)o2)C1 (stereo not drawn)	Shiga inhibitor 117, Cycloheximide cs 46
Cc1c(OCC(=O)Nc2cccnc2)ccc2c3c(c(=O)oc12)CCC3	Cycloheximide cs 19.8
Oc1c(Cl)cc(Cl)cc1/C=C/c1ccc2cccc(O)c2n1	none
CCOC(=O)c1c(Nc2ccc(OC)cc2)nnc(-c2ccccc2)c1-c1ccccc1	none (no result: NS1 function inh, Shiga inhibitor, AmpC no deterg, Cycloheximide cs)
CCc1ccc(N2C(=O)CN(Cc3cccs3)C2=S)cc1	Cycloheximide cs 28.1 (no result: NS1 function inh)
CC(C)[C@H](NC(=O)c1ccco1)C(=O)NCc1ccccc1	none
Cn1cccc1CC(=O)N/N=C/c1ccc(Cl)cc1	Shiga inhibitor 26, Cycloheximide cs 16
O=C(O)c1ccc(NS(=O)(=O)c2ccc(Cl)c(Cl)c2)cc1O	none
COc1ccc(NC(=O)c2ccc(Cn3cc(Cl)cn3)cc2)cc1	none
OCCOc1ccc(CN2CCN(CCCc3ccccc3)C(CCO)C2)cc1 (stereo not drawn)	none
COC(=O)c1sccc1NC(=O)c1cccc(OC)c1	none
Cc1nnc(-c2cccc(Br)c2)c2cn(-c3ccccc3)nc12	NS1 function inh inconclusive
CC1(C)CC(=O)C=C(Nc2ccc3c(c2)OCCO3)C1	Cycloheximide cs 52
O=C(CCc1nnc(Cc2cccc(C(F)(F)F)c2)o1)NCCc1ccccc1F	Shiga inhibitor 126, Cycloheximide cs 29
CC(C)CNC(=S)NC(=O)c1csc([N+](=O)[O-])c1	none
O=c1[nH]c(=S)n(C2CC2)c(O)c1C=Nc1ccc2c(c1)OCO2	Cycloheximide cs 14
CCCCN1C(=S)NC[C@@H]1Cc1ccc(O)cc1	Cycloheximide cs 7.2
COc1ccc(CCNC(=O)CCn2c(=O)c3ccccc3n(Cc3c(C)cc(C)cc3C)c2=O)cc1OC	none (no result: NS1 function inh, Shiga inhibitor, AmpC no deterg, Cycloheximide cs)
Cc1ccccc1NC(=O)CSc1ncc2c(n1)-c1ccccc1N(C)S2(=O)=O	none (no result: NS1 function inh, Shiga inhibitor, AmpC no deterg, Cycloheximide cs)
CC1(C)CC(=O)C=C(Nc2ccccc2N)C1	none
COc1ccc(OC(=O)NCCc2ccccc2)cc1	Shiga inhibitor 61.7, Cycloheximide cs 33.2
Cc1cc(N/C=C/C(=O)c2ccccc2)ccc1Br	Shiga inhibitor 56, AmpC detergent inconclusive, Cycloheximide cs 37
Cc1ccc(N2C(=O)[C@@H]3CSC(c4ccc(C(F)(F)F)cc4)N3C2=O)cc1 (stereo partly drawn)	none (no result: NS1 function inh, Shiga inhibitor, AmpC no deterg, Cycloheximide cs)
COc1ccc(CC(=O)Nc2ccccc2C(=O)NCCc2ccccc2)cc1	Shiga inhibitor 47.9, AmpC detergent inconclusive, Cycloheximide cs 29.6
CCSc1nnc(NC(=O)c2ccccc2)s1	Shiga inhibitor 76, AmpC detergent inconclusive, Cycloheximide cs 37
Cc1ccn2cc(CCNC(=O)C3CC=CCC3C(=O)O)nc2c1 (stereo not drawn)	Shiga inhibitor 77, Cycloheximide cs 20
c1ccc2c(c1)oc1c(NCc3ccc4c(c3)OCO4)ncnc12	none
COc1ccc2nc(/N=C\N(C)C)sc2c1	none
CCN(CC)c1ccc(NC(=O)C(NS(=O)(=O)c2cccs2)C(C)C)c(C)c1 (stereo not drawn)	none (no result: NS1 function inh, Shiga inhibitor, AmpC no deterg, Cycloheximide cs)
O=c1c(Br)c(N2CCCCC2)cnn1-c1ccccc1	Shiga inhibitor 116, Cycloheximide cs 21 (no result: NS1 function inh)
COc1ccc(-c2ccc(=O)n(CC(=O)Nc3ccc(N(C)C)cc3)n2)cc1	none (no result: NS1 function inh, Shiga inhibitor, AmpC no deterg, Cycloheximide cs)
CC(C)Oc1ccccc1/C=N/Nc1ccccc1[N+](=O)[O-]	Shiga inhibitor 86.8, Cycloheximide cs 64.6
COc1ccc(-c2nnn(CC(=O)N3CCOCC3)n2)cc1	AmpC detergent inconclusive
Cc1nc(-c2ccc(NC(=O)Cc3ccccc3)cc2)cs1	Shiga inhibitor 87, Cycloheximide cs 43
COc1ccc(C)cc1S(=O)(=O)NCC(c1cccs1)S(=O)(=O)c1ccc(C)cc1 (stereo not drawn)	none (no result: NS1 function inh, Shiga inhibitor, AmpC no deterg, Cycloheximide cs)
COCCCNC(=S)NNC(=O)c1cc(Cl)c(O)c(Cl)c1	none
O/N=C/c1cc(Br)ccc1OCc1cccc(F)c1	Cycloheximide cs 26
COc1ccccc1N1C(C)=CC(=C(C#N)c2nc3ccccc3s2)C=C1C	Cycloheximide cs 21.8
Cc1ccc(-n2ncc3c(NCc4ccco4)ncnc32)cc1C	Shiga inhibitor 91, Cycloheximide cs 51 (no result: NS1 function inh)
